Laboratory results taken from PubChem BioAssay AID1851 (National Center for Advancing Translational Sciences (NCATS), 2009).
Screen size: about 16,000 compounds; about 2,600 (16%) were called active. About 20% were inconclusive and are not listed. The call rests on the fitted dose curve; in most records, active means well fitted curve in the direction sought with a large enough effect; inconclusive means small, poorly fitted or top-dose-only effect, or effect the other way; inactive means no such curve, though single readings can be large or run the other way. These entries were drawn from the full list.

Target: Cytochrome P450 2D6 (Homo sapiens) (UniProt P10635)
Sequence (P10635 whole entry, looked up): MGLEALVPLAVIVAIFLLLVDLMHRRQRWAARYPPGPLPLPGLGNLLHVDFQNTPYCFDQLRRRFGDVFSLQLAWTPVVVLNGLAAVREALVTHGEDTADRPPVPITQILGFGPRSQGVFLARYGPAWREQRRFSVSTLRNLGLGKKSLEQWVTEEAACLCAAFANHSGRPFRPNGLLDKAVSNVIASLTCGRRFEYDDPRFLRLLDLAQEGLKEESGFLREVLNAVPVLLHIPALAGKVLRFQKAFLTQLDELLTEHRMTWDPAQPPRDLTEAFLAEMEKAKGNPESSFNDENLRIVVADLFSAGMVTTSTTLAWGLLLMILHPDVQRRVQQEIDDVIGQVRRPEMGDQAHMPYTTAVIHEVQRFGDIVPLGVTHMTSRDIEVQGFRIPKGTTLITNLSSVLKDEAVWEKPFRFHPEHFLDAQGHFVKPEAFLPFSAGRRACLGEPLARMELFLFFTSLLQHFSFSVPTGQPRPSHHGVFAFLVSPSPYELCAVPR
Assay: Cytochrome panel assay with activity outcomes
Conditions: recombinant CYP, pro-luciferin dealkylation, luminescence, p450-cyp2d6; series mostly up to 57.1 µM; activity, negative = inhibition: at the top concentration
On the % scale 0 is the no-effect control and ±100 the full control effect.

| Structure (SMILES) | activity, negative = inhibition | AC50 |
| --- | --- | --- |
| O=C(c1cccc(F)c1)N1CCC[C@@]2(CCN(c3ccccc3)C2)C1 | -6.42% (inactive) | – |
| CCCCCC(=O)O[C@H](CC(=O)O)C[N+](C)(C)C | -11.7% (inactive) | – |
| CN1CCN(c2ncnc3ccc(-c4ccccc4C#N)cc23)CC1 | -6.68% (inactive) | – |
| Cc1cc2ccccc2n1CCNC(=O)c1ccccc1 | – | 2.51 µM (active) |
| CCOc1ccc(NC(=O)C(=O)NCC2CCCN2CC)cc1 (stereo not given) | -7.58% (inactive) | – |
| Cc1oc(-c2ccccc2F)nc1CSCC(=O)NCc1ccc2c(c1)OCO2 | – | 2.24 µM (active) |
| Cc1cnc(CNc2ncncc2-c2c(C)noc2C)cn1 | -3.29% (inactive) | – |
| Cc1cc(C)cc(-n2c(C)cc(C=C(C#N)C#N)c2C)c1 | 25.6% (inactive) | – |
| Cc1cccc(Nc2ccccc2C(=O)OCC(=O)NCc2ccco2)c1C | -14% (inactive) | – |
| Cc1oc(-c2ccccc2Cl)nc1CSCC(=O)NC1CC1 | -21.5% (inactive) | – |
| O=C(CCN1CCCCC1)c1csc2ccccc12 | – | 1 µM (active) |
| Cc1ccc(OCCNC(=O)c2cc(-n3cnnc3)ccc2Cl)cc1C | 29.2% (inactive) | – |
| Cc1cc(C)nc(SCCc2cccc[n+]2C)n1 | -2.83% [at 11.4 µM] (inactive) | – |
| COc1cc(C(=O)N2CCC(NC(=O)C(Cc3ccc(C(C)C)cc3)NC(C)=O)CC2)cc(OC)c1OC (stereo not given) | -11.8% (inactive) | – |
| C=C1CC[C@H](O)C/C1=C/C=C1\CCC[C@]2(C)[C@H]1CC[C@H]2[C@@H](C)/C=C\[C@@H](C)C(C)C | 1.8% [at 25.6 µM] (inactive) | – |
| N#C/C(=C\c1cn[nH]c1-c1ccccc1)C(=O)NC1CCCCCC1 | – | 28.2 µM (active) |
| COc1cc(N=c2ssnc2Cl)cc(OC)c1OC | – | 3.16 µM (active) |
| O=C(c1ccc(Cl)cc1)N1CCCC(c2ccccc2)=N1 | -18.1% (inactive) | – |
| CSc1ccc(NC(=O)NCCN2CCc3ccccc3C2)cc1 | – | 5.01 µM (active) |
| O=C1Nc2ccccc2Nc2ncccc21 | 15.5% (inactive) | – |
| COc1ccc(CN[C@H](C)C(=O)O)cc1 | 6.89% [at 11.4 µM] (inactive) | – |
| Cc1ccc(-n2ncc3c(=O)n(CC(=O)NCC4CCCO4)cnc32)cc1 (stereo not given) | -2.25% (inactive) | – |
| O=C1C=C(NCCc2cc(Br)c(O)c(Br)c2)C(=O)c2ncccc21 | – | 1.58 µM (active) |

| Structure (SMILES) | activity, negative = inhibition | AC50 |
| --- | --- | --- |
| CC(C)CCN1CC(C(=O)N2CCN(c3ccc(F)cc3)CC2)CC1=O (stereo not given) | -1.61% (inactive) | – |
| NC(N)=N[C@H](CCC(=O)O)C(=O)O | 0.897% (inactive) | – |
| Cc1nn(C)c(C)c1CNC(=O)c1cnn2c1NC(c1ccccc1)CC2C(F)(F)F (stereo not given) | -20.7% (inactive) | – |
| COc1ncc2nc(-c3cn(C)c4ccccc34)c(=O)n(C)c2n1 | 3.38% (inactive) | – |
| O=C1c2ccccc2C(=O)N1CCCCN(C(=O)c1cccc([N+](=O)[O-])c1)c1ccc(Cl)cc1 | -20.7% (inactive) | – |
| O=C(NCC1CCCO1)c1ccc(CS(=O)(=O)Cc2ccc(F)cc2)o1 (stereo not given) | -4.74% (inactive) | – |
| CC1CCCCN1c1nc(-c2ccncc2)nc2ccccc12 (stereo not given) | – | 7.94 µM (active) |
| CN(C)c1ccc(-c2nc(NCCc3cnc[nH]3)c3ccccc3n2)cc1 | – | 7.94 µM (active) |
| CN(C)CCNCCN | 8.7% [at 11.4 µM] (inactive) | – |
| COC(=O)c1ccc(CCc2cc(O)ccc2O)cc1 | 7.07% [at 11.4 µM] (inactive) | – |
| COc1ccc(O[C@H]2C=C[C@@H](c3ccccc3)O[C@@H]2CO/N=C(\C)CCN2CCCc3nc(C)c(C)cc32)cc1 | – | 3.16 µM (active) |
| O=C(N/N=C1/C[C@@H](O)[C@@H](O)[C@@H]2[C@@H]3C(=O)N(Cc4ccc5c(c4)OCO5)C(=O)[C@H]3CC[C@H]12)OCc1ccccc1 | -16.9% [at 11.4 µM] (inactive) | – |
| Cc1ccc(-n2c3c(c(=O)[nH]c2=O)C(NS(=O)(=O)c2ccc(C)cc2)(C(F)(F)F)C(=O)N3)cc1 (stereo not given) | -0.859% (inactive) | – |
| CCCCCCCNS(=O)(=O)c1cccc2c(Cl)cccc12 | -6.45% (inactive) | – |
| COc1cc(C(=O)Nc2nc3ccc4nc(C)sc4c3s2)cc(OC)c1OC | 12.9% (inactive) | – |
| CC[N+](CC)(CC)CC[C@](O)(c1ccccc1)C1CCCCC1 | – | 0.02 µM (active) |
| CC1(C)Oc2ccc(C#N)cc2[C@H](N2CCCC2=O)[C@H]1O | 3.54% (inactive) | – |
| C=CC1=C(C)C2=Cc3c(C=C)c(C)c4[n]3[Sn+2][n]3c(c(C)c(CCC(=O)O)c3=CC3=NC(=C4)C(C)=C3CCC(=O)O)=CC1=N2 | – | 1.26 µM (active) |
| O=C(Nc1ncc(Cc2ccccc2)s1)C1COc2ccccc2O1 (stereo not given) | 24.8% (inactive) | – |
| CO[C@@H]1COC(=O)[C@@H](CCSC)NC(=O)C/C=C\[C@@H](C)COC(=O)[C@H](C)NC(=O)C/C=C\[C@H]1C | 6.23% [at 11.4 µM] (inactive) | – |
| CC(C)C[C@H](NC(=O)[C@@H]1O[C@H]1C(=O)O)C(=O)NCCCCN=C(N)N | 13.8% (inactive) | – |
| CC1(C)CC(NCc2ccc3c(c2)OCO3)CCO1 (stereo not given) | – | 0.631 µM (active) |
